This passage reports composite z-score results from PubChem BioAssay.

In the first experiment the target is Pro-neuregulin-1, membrane-bound isoform (Homo sapiens) (UniProt Q02297). As to the kind of experiment: small molecules binding neuregulin-1 protein – biochemical, small-molecule microarray, fluorescence 635/667, psychiatric disease protein project, primary screen (AID 1075).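 Also: score combines 667 nm spot fluorescence with signal to noise.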 Conditions: NRG1 binding, 635 nm fluorescence, higher = more signal.
Sequence of Pro-neuregulin-1, membrane-bound isoform (Homo sapiens) (Q02297 whole entry, looked up, canonical isoform): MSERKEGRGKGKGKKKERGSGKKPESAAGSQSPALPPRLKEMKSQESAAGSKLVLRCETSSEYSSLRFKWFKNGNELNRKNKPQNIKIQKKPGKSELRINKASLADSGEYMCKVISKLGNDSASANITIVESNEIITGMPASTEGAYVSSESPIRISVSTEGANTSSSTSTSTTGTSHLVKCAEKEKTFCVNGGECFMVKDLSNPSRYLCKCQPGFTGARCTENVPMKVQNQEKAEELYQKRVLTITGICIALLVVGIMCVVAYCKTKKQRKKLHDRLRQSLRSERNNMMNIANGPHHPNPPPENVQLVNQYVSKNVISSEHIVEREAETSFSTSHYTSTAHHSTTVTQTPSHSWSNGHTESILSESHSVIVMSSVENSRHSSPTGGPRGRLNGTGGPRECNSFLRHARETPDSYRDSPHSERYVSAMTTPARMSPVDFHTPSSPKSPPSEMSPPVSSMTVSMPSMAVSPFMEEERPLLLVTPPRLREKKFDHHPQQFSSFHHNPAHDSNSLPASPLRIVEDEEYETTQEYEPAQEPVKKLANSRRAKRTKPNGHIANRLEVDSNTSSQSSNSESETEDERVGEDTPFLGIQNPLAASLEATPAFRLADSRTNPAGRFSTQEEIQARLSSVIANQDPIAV
In turn, `COc1ccc(COC(=O)NN=C2C[C@@H](O)[C@@H](O)[C@@H]3[C@@H]4C(=O)N(C5CCCCC5)C(=O)[C@@H]4CC[C@H]23)cc1` returned a composite z-score of -0.255.
For `COC(=O)CC=C[C@H](C)[C@@H](OCc1cccc(Br)c1)[C@@H](C)[C@H](OC)C1CCCCC1`, the composite z-score came out at 0.419.
Turning to `Cc1ccc(S(=O)(=O)N[C@@H]2COC(=O)[C@@H](C)COC(=O)CC=C[C@H]2C)cc1`, the composite z-score was -0.126.
The molecule `O=C1[C@H]2[C@H]3[C@H](O)[C@H](O)CC(=NO[C@@H]4O[C@H](CO)[C@@H](O)[C@H](O)[C@H]4O)[C@H]3CC[C@H]2C(=O)N1c1cccc(Oc2ccccc2)c1` gave a composite z-score of -0.106.
The molecule `CCC1=NOC(CCC2CC(OC(=O)NCc3cccc4c3OCO4)CC3(CCCC(COC(=O)NCCc4ccccc4OC)O3)O2)C1` (stereo unspecified) returned a composite z-score of 0.796.
For the molecule `CCOC(=O)[C@H](CC(C)C)NC(=O)CCC1CC(OC(=O)NCc2cccc3ccccc23)CC2(CCCC(COC(=O)NCCOc3ccccc3)O2)O1` (stereo partly specified), the composite z-score was 0.647.
Take `O=c1n(Cc2cc3c(cc2Cl)OCO3)c(=O)n2n1CC[C@@H]1C(=NOCc3ccccc3)[C@H]3O[C@H]3[C@@H](O)[C@@H]12`: the composite z-score turned out to be 0.114.
`COC(=O)[C@@H]1CC[C@H](C)[C@@H](c2ccc(C)cc2)N1C(=O)c1ccc(C=NO[C@@H](C)c2cn([C@H](CO)Cc3ccccc3)nn2)cc1`: the composite z-score turned out to be 0.327.
`CC(C)=CCCC(C)=CCON=C1C[C@@H](O)[C@@H](O)[C@@H]2[C@@H]3C(=O)N(Cc4ccccc4)C(=O)[C@@H]3CC[C@H]12` returned a composite z-score of 0.774.
For `CC(C)C[C@H](NC(=O)CCC1CC(OC(=O)NCc2cccc3ccccc23)CC2(CCCC(COC(=O)NCc3ccccc3)O2)O1)C(=O)NCC(c1ccccc1)c1ccccc1` (stereo partly specified), the composite z-score was 0.438.
Molecule `CC(C)CON=C1C[C@@H](O)[C@@H](O)[C@@H]2[C@@H]3C(=O)N(C4CCCCC4)C(=O)[C@@H]3CC[C@@H]12` came in with a composite z-score of 1.45.
In the case of `C[C@@H](c1ccccc1)N1C(=O)[C@H]2[C@H]3[C@H](O)[C@H](O)CC(=NO[C@@H]4O[C@H](CO)[C@@H](O)[C@H](O)[C@H]4O)[C@H]3CC[C@H]2C1=O`, the composite z-score amounted to 0.0437.
`COC(=O)[C@@H]1CC[C@H](C)[C@@H](c2ccc(C)cc2)N1C(=O)c1ccc(C=NOC[C@@H](C)[C@H](OCc2ccccc2)C(C)C)cc1` had a composite z-score of 0.855.
The molecule `C[C@@H](c1ccccc1)N1C(=O)[C@H]2[C@H]3[C@H](O)[C@H](O)CC(=NOCc4ccccc4)[C@H]3CC[C@H]2C1=O` displayed a composite z-score of 0.381.
Consider `COC(=O)CC=C[C@@H](C)[C@@H](C=NOCC[C@@H]1C=C[C@H](OC(C)=O)[C@@H](COC(C)=O)O1)OC`, for which the composite z-score was -0.0568.

The next experiment relates to Neuregulin-1 EGF-like domain. Briefly: small molecules binding NRG1 EGF domain – biochemical, small-molecule microarray, 635 nm fluorescence, primary screen (AID 1081).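 Also: binding of the protein to compounds printed on small-molecule microarray slides.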 The settings on record: higher = more signal.
`C#CCCCON=C1[C@H]2CCn3c(=O)n(C)c(=O)n3[C@H]2[C@H](O)[C@@H]2O[C@H]12` showed a composite z-score of 0.58.
Consider `CCCCC#C[C@@H]1C=C[C@H](OC(C)=O)[C@@H](COC(C)=O)O1`, for which the composite z-score turned out to be 0.0329.
As to `CO[C@@H]1COC(=O)[C@@H](C)COC(=O)[C@@H](C)NC(=O)CC=C[C@@H]1C`, the composite z-score was determined as 0.675.
Same read-out and setting: under `Cc1ccc(S(=O)(=O)OC[C@H]2CN3[C@H](c4ccc(Br)cc4)[C@@H](C)CC[C@H]3C(=O)O2)cc1` stands 1.01; under `COc1ccc(COC(=O)NN=C2C[C@@H](O)[C@@H](O)[C@@H]3[C@@H]4C(=O)N(c5cccc(Oc6ccccc6)c5)C(=O)[C@@H]4CC[C@@H]23)cc1`, -0.265.
With `O=C1C2=CC[C@H]3C(=O)N(c4cccc(Oc5ccccc5)c4)C(=O)[C@H]3[C@H]2[C@H](O)[C@@H]2O[C@H]12`, the composite z-score stood at 0.129.
`CC(CCN1CCCCc2nc(C)c(C)cc21)=NO[C@H](C)c1cn([C@H](CO)Cc2ccccc2)nn1`: the composite z-score was determined as 0.362.
As to `CO[C@@H]1COC(=O)[C@H](CCSC)NC(=O)CC=C[C@@H](C)COC(=O)CCC[C@H]1C`, the composite z-score was 1.15.
On the same count and under the same terms, under `CC(CCN1CCCc2nc(C)c(C)cc21)=NO[C@@H](C)c1cc(-c2c(C)cc(C)cc2C)no1` stands 0.8; under `CO[C@@H]1COC(=O)[C@@H](C)NC(=O)CC=C[C@@H](C)[C@H](NS(=O)(=O)c2ccc(C)cc2)COC(=O)[C@H](C)NC(=O)CC=C[C@H]1C`, 0.388; under `CCN1C(=O)[C@H]2[C@H]3[C@H](O)[C@H](O)CC(=NOC[C@H]4O[C@H](c5ccccc5)C=C[C@@H]4Oc4ccc(OC)cc4)[C@@H]3CC[C@H]2C1=O`, 0.953.
The molecule `CCOC(=O)[C@H](CC(C)C)NC(=O)CCC1CC(OC(=O)NCc2cccc3ccccc23)CC2(CCCC(COC(=O)NCC3CCCCC3)O2)O1` (stereo partly specified) returned a composite z-score of 0.907.
Molecule `CC(C)CCN1CCc2nc(COc3ccccc3)c3c(c2C1)CO[C@@H](C)C3` gave a composite z-score of 0.135.
The molecule `COC(=O)CC=C[C@@H](C)[C@@H](C=NO[C@H](C)c1cn([C@H](CO)Cc2ccccc2)nn1)OC` registered a composite z-score of 0.516.
Still for that read-out and setting: with `CON=C(C)CCC(=O)OC[C@H]1O[C@H](c2ccccc2)C=C[C@@H]1Oc1ccc(OC)cc1` the figure was -0.0622; with `CCOC(=O)NN=C1C[C@@H](O)[C@@H](O)[C@@H]2[C@@H]3C(=O)N(c4cccc(Oc5ccccc5)c4)C(=O)[C@@H]3CC[C@@H]12`, 0.81.
Consider `CCN1C(=O)[C@H]2[C@H]3[C@H](O)[C@H](O)CC(=NO[C@@H](C)c4cn([C@H](CO)Cc5ccccc5)nn4)[C@@H]3CC[C@H]2C1=O`, for which the composite z-score is 0.971.
As for `COC(=O)CC=C[C@@H](C)[C@@H]1C=C[C@H](O)[C@@H](CO)O1`, the composite z-score is -0.0778.
Turning to `C[C@@H](ON=C1[C@H]2CCn3c(=O)n(-c4ccccc4)c(=O)n3[C@H]2[C@H](O)[C@@H]2O[C@H]12)c1cn([C@@H]2COC[C@H]2O)nn1`, the composite z-score stood at 0.261.
Take `CC(CCC(=O)OC[C@H]1O[C@H](C#Cc2ccccc2)C=C[C@@H]1Oc1ccc(C)cc1)=NO[C@H](C)c1cn([C@H](CO)Cc2ccccc2)nn1`: the composite z-score came to 0.529.
In the case of `C#CCCCON=C1C[C@@H](O)[C@@H](O)[C@@H]2[C@@H]3C(=O)N(C(C)(C)C)C(=O)[C@@H]3CC[C@H]12`, the composite z-score was -0.58.
With `COc1ccc(COC(=O)NN=C2C[C@@H](O)[C@@H](O)[C@@H]3[C@@H]4C(=O)N(C5CCCCC5)C(=O)[C@@H]4CC[C@H]23)cc1`, the composite z-score is -0.194.
As for `COC(=O)CC=C[C@H](C)[C@@H](OCc1cccc(Br)c1)[C@@H](C)[C@H](OC)C1CCCCC1`, the composite z-score was -0.3.
Consider `Cc1ccc(S(=O)(=O)N[C@@H]2COC(=O)[C@@H](C)COC(=O)CC=C[C@H]2C)cc1`, for which the composite z-score was 0.167.
On to `O=C1[C@H]2[C@H]3[C@H](O)[C@H](O)CC(=NO[C@@H]4O[C@H](CO)[C@@H](O)[C@H](O)[C@H]4O)[C@H]3CC[C@H]2C(=O)N1c1cccc(Oc2ccccc2)c1`, for which the composite z-score came out at 0.843.
Molecule `CCC1=NOC(CCC2CC(OC(=O)NCc3cccc4c3OCO4)CC3(CCCC(COC(=O)NCCc4ccccc4OC)O3)O2)C1` (stereo unspecified) had a composite z-score of 0.793.
On the same count and under the same terms, under `CCOC(=O)[C@H](CC(C)C)NC(=O)CCC1CC(OC(=O)NCc2cccc3ccccc23)CC2(CCCC(COC(=O)NCCOc3ccccc3)O2)O1` (stereo partly specified) stands 1.01.
Turning to `O=c1n(Cc2cc3c(cc2Cl)OCO3)c(=O)n2n1CC[C@@H]1C(=NOCc3ccccc3)[C@H]3O[C@H]3[C@@H](O)[C@@H]12`, the composite z-score is 0.428.
The molecule `COC(=O)[C@@H]1CC[C@H](C)[C@@H](c2ccc(C)cc2)N1C(=O)c1ccc(C=NO[C@@H](C)c2cn([C@H](CO)Cc3ccccc3)nn2)cc1` yielded a composite z-score of 0.477.
Same read-out and setting: with `CC(C)=CCCC(C)=CCON=C1C[C@@H](O)[C@@H](O)[C@@H]2[C@@H]3C(=O)N(Cc4ccccc4)C(=O)[C@@H]3CC[C@H]12` the figure was 1.06; with `CC(C)C[C@H](NC(=O)CCC1CC(OC(=O)NCc2cccc3ccccc23)CC2(CCCC(COC(=O)NCc3ccccc3)O2)O1)C(=O)NCC(c1ccccc1)c1ccccc1` (stereo partly specified), 1.2; with `CC(C)CON=C1C[C@@H](O)[C@@H](O)[C@@H]2[C@@H]3C(=O)N(C4CCCCC4)C(=O)[C@@H]3CC[C@@H]12`, -0.115.
For the molecule `C[C@@H](c1ccccc1)N1C(=O)[C@H]2[C@H]3[C@H](O)[C@H](O)CC(=NO[C@@H]4O[C@H](CO)[C@@H](O)[C@H](O)[C@H]4O)[C@H]3CC[C@H]2C1=O`, the composite z-score is 0.343.
The molecule `COC(=O)[C@@H]1CC[C@H](C)[C@@H](c2ccc(C)cc2)N1C(=O)c1ccc(C=NOC[C@@H](C)[C@H](OCc2ccccc2)C(C)C)cc1` had a composite z-score of 1.
Turning to `C[C@@H](c1ccccc1)N1C(=O)[C@H]2[C@H]3[C@H](O)[C@H](O)CC(=NOCc4ccccc4)[C@H]3CC[C@H]2C1=O`, the composite z-score was found to be 1.22.
`COC(=O)CC=C[C@@H](C)[C@@H](C=NOCC[C@@H]1C=C[C@H](OC(C)=O)[C@@H](COC(C)=O)O1)OC` gave a composite z-score of 0.813.
